# mHTT-CaM PPI inh – inhibitors of human mutant huntingtin-calmodulin interaction; AID 1671202; 190,000 compounds, 3.6% hits; AlphaScreen His-mHTT/GST-CaM binding, luminescence; inhibition, % at 15 µM;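 also: 0% = both proteins with DMSO and 100% = one protein alone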
# Target sequence (P42858 whole entry, looked up, stated change not applied): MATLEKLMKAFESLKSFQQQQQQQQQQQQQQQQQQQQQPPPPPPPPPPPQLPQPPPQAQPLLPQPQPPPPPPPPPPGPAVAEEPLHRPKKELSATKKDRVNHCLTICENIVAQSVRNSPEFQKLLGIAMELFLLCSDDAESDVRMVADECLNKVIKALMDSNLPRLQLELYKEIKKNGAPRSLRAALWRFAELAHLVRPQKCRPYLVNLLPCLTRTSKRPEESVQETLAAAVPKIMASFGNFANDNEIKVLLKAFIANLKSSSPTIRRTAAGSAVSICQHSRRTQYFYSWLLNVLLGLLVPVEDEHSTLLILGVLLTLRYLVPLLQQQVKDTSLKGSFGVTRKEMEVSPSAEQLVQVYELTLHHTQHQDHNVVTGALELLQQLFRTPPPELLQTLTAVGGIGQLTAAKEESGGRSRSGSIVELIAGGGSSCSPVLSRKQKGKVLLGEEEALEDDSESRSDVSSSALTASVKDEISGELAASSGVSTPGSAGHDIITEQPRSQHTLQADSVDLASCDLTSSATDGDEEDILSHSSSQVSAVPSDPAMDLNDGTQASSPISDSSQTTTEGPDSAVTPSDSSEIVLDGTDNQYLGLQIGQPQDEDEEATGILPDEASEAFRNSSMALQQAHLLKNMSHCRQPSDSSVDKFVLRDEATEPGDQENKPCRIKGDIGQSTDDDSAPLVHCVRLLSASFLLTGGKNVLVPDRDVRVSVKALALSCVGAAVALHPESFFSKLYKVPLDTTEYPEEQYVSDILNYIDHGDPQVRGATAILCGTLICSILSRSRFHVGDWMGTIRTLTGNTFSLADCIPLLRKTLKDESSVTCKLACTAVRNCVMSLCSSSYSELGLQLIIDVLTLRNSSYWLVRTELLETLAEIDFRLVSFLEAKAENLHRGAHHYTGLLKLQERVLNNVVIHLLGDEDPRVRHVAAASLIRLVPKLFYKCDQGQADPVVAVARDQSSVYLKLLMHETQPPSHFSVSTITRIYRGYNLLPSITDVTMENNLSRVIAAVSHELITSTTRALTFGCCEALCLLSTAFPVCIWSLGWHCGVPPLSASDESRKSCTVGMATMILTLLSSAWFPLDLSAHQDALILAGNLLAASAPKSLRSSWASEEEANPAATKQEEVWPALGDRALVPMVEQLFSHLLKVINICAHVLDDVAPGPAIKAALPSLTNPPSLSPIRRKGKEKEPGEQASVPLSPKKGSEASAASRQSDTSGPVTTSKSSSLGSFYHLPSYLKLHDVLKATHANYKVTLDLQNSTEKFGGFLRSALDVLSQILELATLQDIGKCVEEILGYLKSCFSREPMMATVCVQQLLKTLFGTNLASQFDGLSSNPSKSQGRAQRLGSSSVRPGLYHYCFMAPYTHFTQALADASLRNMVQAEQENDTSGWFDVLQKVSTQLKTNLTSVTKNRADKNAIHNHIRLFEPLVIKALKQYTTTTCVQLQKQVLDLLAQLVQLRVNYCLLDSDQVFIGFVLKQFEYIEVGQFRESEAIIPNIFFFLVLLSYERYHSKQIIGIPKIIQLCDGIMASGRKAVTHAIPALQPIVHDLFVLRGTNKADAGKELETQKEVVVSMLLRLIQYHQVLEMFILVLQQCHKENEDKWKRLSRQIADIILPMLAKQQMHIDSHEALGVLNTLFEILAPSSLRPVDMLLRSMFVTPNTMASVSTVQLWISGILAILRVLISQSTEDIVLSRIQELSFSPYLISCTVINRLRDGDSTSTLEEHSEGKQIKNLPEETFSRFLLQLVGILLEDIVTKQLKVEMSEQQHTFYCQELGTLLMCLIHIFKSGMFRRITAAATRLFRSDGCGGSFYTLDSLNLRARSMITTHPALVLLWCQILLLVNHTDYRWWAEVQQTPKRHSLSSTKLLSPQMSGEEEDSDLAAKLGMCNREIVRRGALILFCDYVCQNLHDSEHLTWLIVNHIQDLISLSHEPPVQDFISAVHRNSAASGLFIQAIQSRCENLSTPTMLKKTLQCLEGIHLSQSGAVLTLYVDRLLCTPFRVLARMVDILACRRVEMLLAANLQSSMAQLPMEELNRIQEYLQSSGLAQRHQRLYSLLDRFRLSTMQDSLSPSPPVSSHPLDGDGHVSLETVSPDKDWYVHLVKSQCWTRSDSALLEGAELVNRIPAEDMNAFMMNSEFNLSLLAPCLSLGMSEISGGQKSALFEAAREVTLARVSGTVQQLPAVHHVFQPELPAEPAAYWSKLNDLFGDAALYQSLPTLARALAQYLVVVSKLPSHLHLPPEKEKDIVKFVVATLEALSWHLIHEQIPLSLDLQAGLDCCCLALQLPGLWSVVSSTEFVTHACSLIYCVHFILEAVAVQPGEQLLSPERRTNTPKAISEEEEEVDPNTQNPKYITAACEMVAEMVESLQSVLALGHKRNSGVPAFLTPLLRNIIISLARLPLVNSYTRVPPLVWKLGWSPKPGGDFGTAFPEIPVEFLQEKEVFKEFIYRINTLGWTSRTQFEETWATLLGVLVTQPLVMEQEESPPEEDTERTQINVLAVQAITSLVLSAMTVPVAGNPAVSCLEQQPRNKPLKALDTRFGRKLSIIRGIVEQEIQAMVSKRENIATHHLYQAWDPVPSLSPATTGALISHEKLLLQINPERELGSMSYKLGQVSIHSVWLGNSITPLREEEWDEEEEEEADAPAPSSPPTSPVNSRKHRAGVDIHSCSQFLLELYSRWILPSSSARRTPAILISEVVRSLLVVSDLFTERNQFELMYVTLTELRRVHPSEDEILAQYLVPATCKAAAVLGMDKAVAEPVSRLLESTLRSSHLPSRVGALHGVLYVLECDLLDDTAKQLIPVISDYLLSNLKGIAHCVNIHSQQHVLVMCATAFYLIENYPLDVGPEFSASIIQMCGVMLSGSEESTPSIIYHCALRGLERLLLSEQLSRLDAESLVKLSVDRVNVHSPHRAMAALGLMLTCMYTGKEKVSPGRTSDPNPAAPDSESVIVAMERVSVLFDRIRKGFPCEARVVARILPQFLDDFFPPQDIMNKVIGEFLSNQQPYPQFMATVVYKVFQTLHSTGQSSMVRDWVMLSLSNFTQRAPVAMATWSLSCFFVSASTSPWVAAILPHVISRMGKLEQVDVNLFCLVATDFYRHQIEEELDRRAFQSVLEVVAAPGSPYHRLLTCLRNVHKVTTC
# Pf apPOL inh – Pf-apPOL DNA polymerase inhibition; 210,000 compounds, 0.25% hits; inhibition, % at 10 µM; Recombinant Pf-apPOL, molecular beacon fluorescence, 1.5 h; AID 1794808
# * marks the source's active call; other numbers are inactive results; . = no result shown; ! = a repeat was not active. The sample as a whole holds a higher share of hits than the screen did. Rule as the data show it: active = inhibition above about 50%; inactive = the rest.
SMILES,mHTT-CaM PPI inh,Pf apPOL inh
CC(C)n1cc2cc(C(=O)N3CCN(Cc4ccc5c(c4)OCO5)CC3)sc2c1,64.7*,-9.9
CC1=NN(c2cccc(C(=O)O)c2)C(=O)/C1=C/c1ccc(N2CCN(C)CC2)c([N+](=O)[O-])c1,-4.0,-4.1
O=C(COc1ccc(F)cc1)N1CCN(c2nc(CN3CCCCC3)cs2)CC1,24.8,-1.5
Oc1ccc(Br)c(C(Nc2ccccn2)c2ccc3cccnc3c2O)c1 (stereo unspecified),100.0*,-3.8
N#C/C(=C\c1cc2c(cc1Br)OCO2)c1nc2ccccc2[nH]1,7.5,-1.2
CC1=C(C#N)C(=O)N(CCO)C(=O)/C1=C/c1ccc(-c2ccc3c(c2)COC3=O)o1,60.0*,-3.5
CCOc1c(Br)cc(/C=C2\C(=O)NN(c3ccc(F)c(Cl)c3)C2=O)cc1OC,81.0*,1.1
O=C(Nc1c2c(nn1-c1ccc([N+](=O)[O-])cc1)CSC2)c1cccc(C(F)(F)F)c1,57.0*,5.8
CC(C)(C)C(=O)N1CCCC(c2ccnc(Nc3cccc(F)c3)n2)C1 (stereo unspecified),77.9*,-3.3
O=C(Nc1ccccc1Br)N1CCc2nc(-c3ccc(F)cc3)ncc2C1,6.2,4.8
Cn1nc(-c2nc(C3CC3)no2)c2c1CCN(C(=O)c1ccncc1)C2,-0.2,-3.2
CC(=O)c1c(C(C)=O)c(C)n(CCc2c[nH]c3ccccc23)c1C,5.4,-12.7
O=C1CC(c2ccco2)Sc2ccccc2N1Cc1cccc(F)c1 (stereo unspecified),4.2,1.7
Cn1c(=O)c(C(=O)NCc2ccc(Cl)cc2)nc2cccnc21,5.3,-1.3
Cc1ccc(-c2ncc(C(=O)Nc3ccc(Cl)cc3)c(-c3ccncc3)n2)cc1,27.1,65.3*
O=C(c1ccccc1)N1CCCC2(CC(c3cccc(Cl)c3)=CO2)C1 (stereo unspecified),96.5*,-4.7
O=C(c1cc2cn(C3CC3)cc2s1)N1CCN(C2CCCCC2)CC1,54.8*,0.0
CCCSc1nnc2c(n1)OC(c1cc3c(cc1[N+](=O)[O-])OCO3)Nc1ccccc1-2 (stereo unspecified),-6.0,4.2
COc1ccccc1C(NC(C)=O)c1ccc2cccnc2c1O (stereo unspecified),100.0*,-0.2
COc1ccc(OC)c(CN2CCc3nc(N4CCN(c5ncccn5)CC4)ncc3C2)c1,98.9*,-0.2
Cc1ccsc1CCNS(=O)(=O)c1ccc2[nH]c3c(c2c1)CCCCC3,96.2*,-1.9
O=C(Cc1ccc(Cl)cc1)Nc1ccccc1NC(=O)Cc1ccc(Cl)cc1,-5.3,3.0
O=C1CCC[C@@H]2[C@H](Cc3ccccc3)[C@@H](O)C[C@@H]3CCN1[C@@H]32,1.2,-9.1
Cn1nc(-c2nc(-c3ccc(F)cc3)no2)c2c1CCN(C(=O)C1CCC1)C2,1.9,-3.9
O=c1[nH]c(/C=C/c2cccnc2)nc2ccccc12,100.3*,-4.3
SMILES,mHTT-CaM PPI inh,Pf apPOL inh
O=C1CSC2(C(=O)Nc3ccc(Br)cc32)N1c1cccc([N+](=O)[O-])c1 (stereo unspecified),17.0,-11.5
CN(C)c1ccc(-c2ccc3oc(C4CCCN4C(=O)C4CC4)nc3c2)cc1 (stereo unspecified),89.1*,-12.7
CC(C)C(=O)Nc1c2c(nn1-c1ccc(Oc3ccccc3)cc1)CSC2,65.0*,5.3
COc1ccc(CNC(=O)O[C@@H]2C[C@H]3C[C@@H]2[C@H]2CCCCN2C3)cc1,12.0,-2.7
CC(=O)Nc1ccc(S(=O)(=O)N2CCN(C(=O)c3ccc(Cl)cc3)CC2)cc1,8.4,-13.5
COc1ccc(-c2oc3c(c2C#CC(C)(C)O)C(OCCO)CC3)cc1 (stereo unspecified),0.8,-9.4
COCCNC(=O)c1ccc(-c2nc3ccccc3n(CC(C)C)c2=O)cc1,11.5,-2.9
COc1ccc(-c2ccc([C@H]3[C@@H]4C=CCC[C@@]4(C)C(=O)N3Cc3ccccc3)c(F)c2)cc1OC,37.0,-0.4
CCOc1ccccc1S(=O)(=O)N1CCc2nc(NC(=O)c3cnccn3)sc2C1,50.1*,18.5
NNC(=O)c1cc(-c2ccccc2)nc2ccccc12,-2.0,-2.5
N#C/C(=C\c1ccccc1[N+](=O)[O-])c1nc(-c2ccc3c(c2)OCO3)cs1,8.7,-2.8
COc1c(-c2cc(C(F)(F)C(F)F)[nH]n2)c(O)c(OC)c2occc12,20.7,-2.6
C[C@H]1[C@@H](NC(=O)c2ccc(Cl)c(C(F)(F)F)c2)CC[C@@]23CCCN2C(=O)CCC[C@@H]13,15.6,0.0
COc1ccc(OC)c(C(=O)CC2c3c(cc4c(c3OC)OCO4)CCN2C)c1 (stereo unspecified),-2.5,-8.6
Oc1ccccc1-c1cc(-c2ccccc2)n[nH]1,35.2,-247.5
Cc1ccc(C2CC(c3ccc(F)cc3)n3nnnc3N2)cc1 (stereo unspecified),-0.1,6.6
COc1ccc(C2CC3(O)CC(C#N)(C(=O)N3)C2(C#N)C#N)cc1 (stereo unspecified),2.0,-1.6
Cc1cccc(NS(=O)(=O)c2cccc3nsnc23)c1C,9.0,-3.3
COc1cccc(NC(=O)c2cc(S(=O)(=O)NCc3ccc(F)cc3)ccc2F)c1,3.0,-1.1
O=C(O)c1ccc([N+](=O)[O-])c2c1NC(c1ccc([N+](=O)[O-])cc1)C1CC=CC21 (stereo unspecified),37.0,-2.3
COc1cccc(C2=NC(C(C)C)NC(c3ccccc3O)C2)c1 (stereo unspecified),30.0,-6.5
COc1ccc(OC)c(C2CC(c3ccc(C)cc3)Nc3nnnn32)c1 (stereo unspecified),5.6,-0.4
CC(C)C(=O)Nc1ccc(C2(C(=O)N3CCN(c4ccccn4)CC3)CCCCC2)cc1,27.7,4.1
Nc1ccc(-c2ncccc2O)cc1,1.1,5.9
CCCC(=O)N1CCc2cn(CC)c3cccc(c23)C1,14.4,-2.0
SMILES,mHTT-CaM PPI inh,Pf apPOL inh
CCSc1nnc(NC(=O)c2cnccn2)s1,4.0,-7.5
O=C(Cn1c2c(c3ccccc31)CCC2)Nc1cc(F)ccc1F,76.2*,-1.7
Fc1ccc(C2CC(c3ccccc3OC(F)F)n3ncnc3N2)cc1 (stereo unspecified),16.0,-3.2
Cc1nc(-c2cccnc2)nc2c1CCC(=O)N2C,-6.7,3.5
COc1cccc2cc(C(N)=O)c(=Nc3ccc(C(N)=O)cc3)oc12,-18.0,1.2
CC(C)N(Cc1c[nH]c2ccccc12)C(=O)Nc1ccc(Cl)c(Cl)c1,68.0*,-16.0
N#Cc1ccc(-c2ccco2)[nH]c1=O,.,32.6
CCCNC(=O)c1cnc2c(c(C)nn2C)c1Nc1ccc(C)cc1,3.5,-2.3
O=[N+]([O-])c1cccc(C=Nc2ccc(O)c(-c3nc4ccccc4[nH]3)c2)c1O,68.0*,0.5
CCOc1ccccc1NC(=O)c1c(NCc2cc(OC)ccc2OC)sc2c1CCC2,16.0,-19.2
CC(=O)N1CCN(c2nc3c(s2)CC(C(=O)Nc2ccccc2)CC3)CC1 (stereo unspecified),27.5,-0.9
O=C(c1cc2ccccc2oc1=O)N1CCN(C(=O)c2cc3ccccc3oc2=O)CC1,3.0,-0.6
CCN(CC)C(=O)CN1C(=O)C(=O)c2cc(Br)ccc21,97.3*,.
CCN(CC)c1ccc(/C=C2\C(=O)c3ccc(C(=O)O)cc3C2=O)cc1,62.0*,0.7
O=c1c2ccccc2nc2c3ccccc3c(NCc3ccco3)nn12,65.0*,-2.1
Cc1cccc(CNC(=O)c2cc3ccncc3n2C)c1,-7.6,-0.7
CCc1nc(-c2cccnc2N2CCCC(C(=O)NCc3ccccc3Cl)C2)no1 (stereo unspecified),-2.3,-3.6
O=C(CNCc1ccccc1)N1c2ccccc2Sc2ccc(Cl)cc21,97.2*,-1.3
